Here are results for 72 compounds from PubChem BioAssay AID2551 (National Center for Advancing Translational Sciences (NCATS), 2010).

The campaign covered roughly 310,000 compounds. About 17,000 (5.5%) were called active. Not shown: some 11% with an inconclusive outcome. Calls follow the shape of the dose curve; as a rule, active = well fitted inhibition curve with a large enough effect; inconclusive = small, poorly fitted or top-dose-only effect, or effect the other way; inactive = no such curve, though single readings can be large or run the other way. This excerpt belongs to a sample that is enriched for actives.
% is scaled to controls: 0 for no effect and ±100 for the full control effect; potency is read from the fitted curve at half-maximal effect.

In the experiment the target is Nuclear receptor ROR-gamma (Mus musculus) (UniProt P51450). Kind of experiment: qHTS for inhibitors of ROR gamma transcriptional activity. Also: nearly all actives have a fitted effect of over 60% in size. The following applies: Drosophila S2 Gal4-RORgamma UAS-luciferase reporter, 20 h; series mostly up to 53.6 µM; activity change, negative = inhibition: at the top concentration. The essentials: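 Schneider cells (Drosophila), stable Gal4 DBD–ROR gamma + UAS-luc; 1 hr cmpd preincubation; Cu2+ induction 700 uM final; 20 hr ambient; luminescence.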
Chain of Nuclear receptor ROR-gamma (Mus musculus) (P51450 whole entry, looked up, the tested form may be a part): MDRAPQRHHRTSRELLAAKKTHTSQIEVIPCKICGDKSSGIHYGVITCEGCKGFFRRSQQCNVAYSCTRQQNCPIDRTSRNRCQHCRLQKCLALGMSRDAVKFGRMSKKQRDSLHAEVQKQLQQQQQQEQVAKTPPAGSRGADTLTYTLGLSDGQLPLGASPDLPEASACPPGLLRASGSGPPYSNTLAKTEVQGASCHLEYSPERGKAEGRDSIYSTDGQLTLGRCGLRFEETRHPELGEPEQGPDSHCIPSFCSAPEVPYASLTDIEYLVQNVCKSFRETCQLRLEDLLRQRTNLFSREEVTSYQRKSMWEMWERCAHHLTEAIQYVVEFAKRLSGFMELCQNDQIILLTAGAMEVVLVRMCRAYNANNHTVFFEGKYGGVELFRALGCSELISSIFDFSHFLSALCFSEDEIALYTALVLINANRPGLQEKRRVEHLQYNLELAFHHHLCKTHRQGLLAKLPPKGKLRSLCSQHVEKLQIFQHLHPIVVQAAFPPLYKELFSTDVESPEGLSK
On to `COc1ccc(CCN2C(=O)c3[nH]nc(-c4ccccc4O)c3C2c2ccc(C)cc2)cc1OC` (configuration not stated), for which the “activity change, negative = inhibition” value was -39.7% (inactive). Turning to `COc1ccc(CN2C(=O)C(C)S/C2=N/N=C/c2ccco2)cc1` (configuration not stated), the “activity change, negative = inhibition” value was 27.5% (inactive). As to `CCc1cccc(CC)c1NC(=S)NCc1ccc2[nH]c(C)cc2c1`, the Potency was 2.51 µM (active). For `CCn1c(CSCc2c(Cl)cccc2Cl)n[nH]c1=S`, the Potency is 3.16 µM (active).

Regarding `COc1ccc(C(C(=O)NC(C)(C)C)N(Cc2ccc(F)cc2)C(=O)CCC(=O)Nc2cc(C)on2)cc1` (configuration not stated), the “activity change, negative = inhibition” value is 21.9% (inactive).

In the case of `c1cncc(-c2nc(N3CCNCC3)c3ccccc3n2)c1`, the “activity change, negative = inhibition” value is 14.8% (inactive). Turning to `COc1cccc(S(=O)(=O)NCc2ccc(C(=O)NCc3ccccn3)cc2)c1`, the “activity change, negative = inhibition” value was -42.1% (inactive). Still for that read-out and setting: as for `Nc1nc(-c2ccccc2)cc(-c2ccccc2)n1`, the figure is -7.58% (inactive); as for `COc1cccc(C(=O)Nc2nnc(S(=O)(=O)N3CCOCC3)s2)c1`, 9.48% (inactive). Take `COc1ccc(NC(=S)NCCN2CCC(C)CC2)cc1`: the “activity change, negative = inhibition” value was 2.43% (inactive). Same read-out and setting: the figure for `CCCN1CCn2c3c(c4cc(Br)ccc42)CCCC31` (configuration not stated) is -5.16% (inactive); for `CN1C(=O)[C@H]2[C@@H](C3CC3)N3C(=O)CN(Cc4ccccc4)C(=O)[C@@]3(C)[C@H]2C1=O` it is -0.788% (inactive); for `Cc1cc(C)c2nc(N(CCN(C)C)C(=O)/C=C/c3cccs3)sc2c1` it is -0.19% (inactive). As to `CCn1cc(/C=C(\NC(=O)c2ccc(C)cc2)C(=O)NCCN2CCOCC2)c2ccccc21`, the “activity change, negative = inhibition” value is 6.77% (inactive). As to `COC(=O)N(NC(=O)C(O)(C(C)C)C(C)C)c1ccccc1`, the “activity change, negative = inhibition” value is 14.2% (inactive). With `CCc1nnc(NS(=O)(=O)c2ccc(N=Cc3c(C)[nH]n(-c4ccc(C)cc4)c3=O)cc2)s1`, the “activity change, negative = inhibition” value was -0.213% (inactive). The same measure, in the same setting: the figure for `CCC(C)(C)n1nnnc1C(c1ccccc1OC)N1CCSCC1` (configuration not stated) is -15.1% (inactive). For `COc1ccc(/C=C(/CC(=O)Nc2ccc(C)cc2)c2nc3ccccc3s2)cc1`, the “activity change, negative = inhibition” value is 33.7% (inactive). `CCN(CC)C(=O)COc1coc(CN2CCN(Cc3ccccc3)CC2)cc1=O`: the “activity change, negative = inhibition” value was -0.741% (inactive). `OCCN1CCN(c2nnc(-c3ccccc3)c3ccccc23)CC1`: the “activity change, negative = inhibition” value was -1.93% (inactive).

`Cc1ccc(C(=O)NCCNC(=O)c2ccccc2)cc1`: the “activity change, negative = inhibition” value is -8.02% (inactive).

Turning to `CCN(c1cccc(C)c1)S(=O)(=O)c1ccc(-c2coc(C)n2)cc1`, the “activity change, negative = inhibition” value is 3.96% (inactive). Still for that read-out and setting: as for `COCC1CCN(C(=O)CCc2nnc(C3(c4ccc(Cl)cc4)CCC3)o2)C1` (configuration not stated), the figure is 12.5% (inactive); as for `O=C(c1cc2cc(Br)cc(Br)c2oc1=O)N1CCOCC1`, -31.5% (inactive). As to `COc1ccc(C(=O)NC2CC(C)(C)Cc3c2cnn3-c2ccccc2)c(OC)c1` (configuration not stated), the “activity change, negative = inhibition” value is 18.6% (inactive). For `Cc1cc(=O)oc(C)c1C(=O)N1CCCCC1`, the “activity change, negative = inhibition” value was 1.13% (inactive). `Cc1ccc(CNC(=O)C2CCCN2S(=O)(=O)c2ccc3c(c2)C(C)(C)C(=O)N3C)cc1` (configuration not stated): the “activity change, negative = inhibition” value is -3.5% (inactive). As to `COc1cccc(N2CCN(c3ccc4nnc(CCC(=O)N5CCN(C)CC5)n4n3)CC2)c1`, the “activity change, negative = inhibition” value was -7.9% (inactive). Still for that read-out and setting: the figure for `COc1cccc(CN(C)CC(O)COC(c2ccccc2)c2ccccc2C)c1` (configuration not stated) is 17.3% (inactive); for `COc1cc2[nH]c(=O)n(Cc3ccc(C(=O)NC4CCN(Cc5ccccc5)CC4)cc3)c(=O)c2cc1OC` it is 6.06% (inactive). For the compound `C=CCNc1scc(-c2ccccc2)[n+]1CC=C`, the Potency is 12.6 µM (active).

`Cc1ccc2c(c1)c1ncnc(N3CCc4ccccc4C3)c1n2C`: the Potency is 15.8 µM (active). `O=C1c2cccc3c([N+](=O)[O-])ccc(c23)C(=O)N1CC1CCCO1` (configuration not stated): the Potency is 15.8 µM (active).

As to `COc1ccc(Nc2nc(=O)[nH]nc2C)cc1`, the “activity change, negative = inhibition” value was -0.69% (inactive). Same read-out and setting: the figure for `C=CCn1c(CNS(=O)(=O)c2ccc(Br)cc2)nnc1SC` is 2.64% (inactive). Same read-out and setting: the figure for `CN(C(=O)c1ccno1)c1nnc(-c2cccnc2)s1` is 7.53% (inactive). As to `CCOc1ccc(CN2CCN(Cc3c[nH]c4ccccc34)CC2)cc1`, the “activity change, negative = inhibition” value is -8.28% (inactive). On to `COC(=O)C1=C(C)N(C)C(=S)NC1c1ccccc1` (configuration not stated), for which the “activity change, negative = inhibition” value was -2.63% (inactive). Take `CC(C)OCCCNC(=O)c1cc(Sc2ccc(F)cc2)nc2ccccc12`: the “activity change, negative = inhibition” value was -7.09% (inactive).

In the case of `CC1=CC(C)(C)N(C(=O)CSc2nccn2C)c2cc(C)ccc21`, the Potency was 11.2 µM (active).

In the case of `CCCn1c(C(O)c2cc(OC)ccc2OC)nc2ccccc21` (configuration not stated), the Potency is 17.8 µM (active).

As for `Cn1c(-c2ccc(F)cc2)cnc1SCC(=O)NNC(=O)Cc1ccccc1`, the “activity change, negative = inhibition” value is -1.11% (inactive). For the compound `CC(Oc1ccc(Br)cc1Br)C(=O)NC1CCCC1` (configuration not stated), the “activity change, negative = inhibition” value is 12.7% (inactive). The same measure, in the same setting: as for `COC(=O)c1ccccc1NC(=O)c1cncc(Br)c1`, the figure is -5.09% (inactive).

Regarding `CCN(CC)CCN1C(=O)C2C(C(=O)Nc3ccc(Br)cc3)C3C=CC2(O3)C1C(=O)NC1CCCCC1` (configuration not stated), the “activity change, negative = inhibition” value was 3.48% (inactive). Regarding `CN(Cc1cccnc1)C(=O)c1cc(COc2ccc3ncccc3c2)on1`, the Potency is 4.47 µM (active).

Take `CCN1/C(=C/C(=S)Nc2ccccc2)Sc2ccccc21`: the Potency was 3.16 µM (active). Take `O=C(CCN1C(=O)C2C3CCC(C3)C2C1=O)Nc1ccc(Cl)cc1Cl` (configuration not stated): the “activity change, negative = inhibition” value was 15% (inactive).

On to `CC(=O)c1cccc(NC(=O)C2COc3ccccc3O2)c1` (configuration not stated), for which the activity change, negative = inhibition was -30.8% [at 1.91 µM] (inactive). Turning to `S=c1[nH]nc(-c2ccco2)n1/N=C/c1ccc(Br)s1`, the Potency is 11.2 µM (active).

Take `Cc1ccc(S(=O)(=O)NCc2ccc(C(=O)NC3CCC(C)CC3)cc2)cc1` (configuration not stated): the “activity change, negative = inhibition” value was -6.33% (inactive). Regarding `COCCNC(=S)N/N=C/c1c(C)[nH]c2ccccc12`, the Potency is 11.2 µM (active).

On to `O=C(N/N=C/c1cccc2cccnc12)[C@H]1C[C@@H]1c1ccccc1`, for which the Potency is 3.55 µM (active). Turning to `CCCc1cc(=O)oc2c(C)c(OC(C)C(=O)NCC(O)c3ccccc3)ccc12` (configuration not stated), the “activity change, negative = inhibition” value is 4.93% (inactive). The same measure, in the same setting: as for `COCCN1CCn2c(nc3cc(NS(C)(=O)=O)ccc32)C1`, the figure is 9.64% (inactive). As for `Cc1c(S(=O)(=O)N2CC(C)CC(C)C2)c(=O)n(C)c(=O)n1C` (configuration not stated), the “activity change, negative = inhibition” value was -30.5% (inactive).

As to `CCCCn1c(SCC(=O)N2CCOCC2)nc2c1c(=O)n(C)c(=O)n2C`, the “activity change, negative = inhibition” value was 8.39% (inactive). Still for that read-out and setting: as for `O=C(N/N=C/c1ccco1)c1ccc(NC(=O)C2CC2)cc1`, the figure is 15% (inactive).

As for `COc1ccc(C(=O)NC(=S)Nc2ccc(Cl)cn2)cc1OC`, the Potency is 7.94 µM (active).

Regarding `O=S1(=O)N=C(N(CCO)/N=C/c2ccccc2F)c2ccccc21`, the “activity change, negative = inhibition” value is -1.86% (inactive). For `N#C/C(C(=S)Nc1ccccc1)=C1/NN=C(N2CCOCC2)N1c1ccccc1`, the Potency was 1.26 µM (active). For `COc1ccc2nc(SCC(=O)Nc3c(C)cc(C)cc3C)[nH]c2c1`, the “activity change, negative = inhibition” value was 19.9% (inactive). Same read-out and setting: as for `COCc1c(C(=O)N/N=C(\C)c2ccncc2)nnn1-c1nonc1N`, the figure is 6.85% (inactive).

For `Cc1ccc2nc(-c3ccncc3)cc(C(=O)Nc3ccncc3)c2c1`, the “activity change, negative = inhibition” value was -21.9% (inactive).

Consider `Cc1ccc(NS(=O)(=O)c2ccc(-c3ccc(=O)[nH]n3)o2)c(C)c1`, for which the “activity change, negative = inhibition” value was 18.7% (inactive). On the same count and under the same terms, the figure for `COC(=O)c1sc(=S)n(-c2ccc(Cl)cc2)c1C` is 2.4% (inactive); for `O=C(NCCCn1ccnc1)c1cc(Br)c(Br)s1` it is 16.4% (inactive). Take `COc1ccccc1CNS(=O)(=O)c1ccc2c(c1)NC(=O)CS2`: the “activity change, negative = inhibition” value was 14% (inactive). With `Cc1ccc(NC(=S)NC2CCCC2)cc1`, the Potency is 3.55 µM (active). Consider `Cc1ccccc1OCC(=O)N(Cc1cccc(F)c1)C1CCS(=O)(=O)C1` (configuration not stated), for which the “activity change, negative = inhibition” value is 16.9% (inactive). For the compound `Cc1ccc(NC(=S)N2CCN(c3ncccn3)CC2)cc1C`, the Potency was 12.6 µM (active). As to `CCc1ccc(NC(=O)CN2CCC(C(=O)c3ccc(OC)cc3)CC2)cc1`, the “activity change, negative = inhibition” value is -0.195% (inactive).
